# Compound activity: PubChem, Columbia University Molecular Screening Center
# IL1B cytotox – HUVEC cytotoxicity counter-screen, IL-1B stimulated. HUVEC cell count loss, Hoechst imaging. cell count reduction, % at 2 µM. actives 0.41% (n = 94,000);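 active = cell count reduction more than 3 SD above the screen-wide mean, cut at about 70% in these data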;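 note: normalized per plate to untreated control cells as the no-loss baseline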
# sEH activator – increases human soluble epoxide hydrolase activity | activation, % at 2 µM | AID 717 | actives 0.04% (n = 91,000) | purified human sEH enzymatic activity, activator screen; in the data active = activation above about 37%
# Target sequence (P34913 whole entry, looked up): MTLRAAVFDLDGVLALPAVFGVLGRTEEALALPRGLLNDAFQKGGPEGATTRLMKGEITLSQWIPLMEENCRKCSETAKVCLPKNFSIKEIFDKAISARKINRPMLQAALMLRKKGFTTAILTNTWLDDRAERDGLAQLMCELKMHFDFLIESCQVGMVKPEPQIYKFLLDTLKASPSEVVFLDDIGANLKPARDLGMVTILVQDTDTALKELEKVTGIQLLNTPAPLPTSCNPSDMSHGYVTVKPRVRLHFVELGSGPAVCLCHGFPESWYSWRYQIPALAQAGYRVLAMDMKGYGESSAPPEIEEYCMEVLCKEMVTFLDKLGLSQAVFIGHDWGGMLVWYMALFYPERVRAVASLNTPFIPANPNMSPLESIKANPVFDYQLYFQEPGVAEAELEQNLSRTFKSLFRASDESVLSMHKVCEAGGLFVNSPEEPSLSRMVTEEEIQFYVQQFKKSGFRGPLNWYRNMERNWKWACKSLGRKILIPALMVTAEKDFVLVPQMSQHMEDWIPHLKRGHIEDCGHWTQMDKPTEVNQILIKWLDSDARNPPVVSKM
# IL1B NFkB pot – enhances IL-1B driven NFkB nuclear translocation; HUVEC IL-1B NFkB p65 nuclear translocation imaging; actives 0.3% (n = 94,000); activation, % at 2 µM; AID 819;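 active = activation above 40%, about the mean plus 3 SD, also judged a hit on visual image review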;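 note: percent activation is computed from the nuclear over cytoplasmic p65 intensity ratio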
# NFkB transloc inh – blocks IL-1B driven NFkB nuclear translocation in HUVEC cells; inhibition, % at 2 µM; actives 0.43% (n = 94,000); HUVEC IL-1B NFkB p65 nuclear translocation imaging;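 active = inhibition above about 30% together with a positive call from visual inspection of the well image, limit read from the data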;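 note: nuclear over cytoplasmic p65 intensity ratio measured by imaging; 0% = IL-1B stimulated DMSO wells and 100% = unstimulated DMSO wells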
# sEH inhibitor – blocks human soluble epoxide hydrolase activity; recombinant human sEH enzymatic activity assay; inhibition, % at 2 µM; actives 0.34% (n = 91,000); in the data active = inhibition above about 80%
# Numbers without * were called inactive; ? = inconclusive; · = no result shown. A selection: hits, their analogues and other compounds. The true share with any hit is near 1.1%.
SMILES,IL1B cytotox,sEH activator,IL1B NFkB pot,NFkB transloc inh,sEH inhibitor
CCc1nc2scc(-c3cccs3)c2c(=O)o1,8.3,-0.3,-44.9,44.9*,1.7
COc1ccc2[nH]c(=O)c(NC(N)=S)nc2c1,89.0*,-10.8,-6.5,6.5,8.1
CCCCCOP(=O)(OCCCCC)C1(NS(=O)(=O)c2ccccc2)C=CC(=O)c2ccccc21 (centres undefined),-3.1,-11.0,-2.4,2.4,8.5
Cc1sc(NC(=O)c2ccco2)c(C(c2cccnc2)N2CCC(C)CC2)c1C (centres undefined),-16.8,1.1,-1.8,1.8,-1.3
COc1ccc2[nH]c3nc(SCc4nnc(-c5ccc(C)cc5)o4)nnc3c2c1,24.6,-9.1,-2.7,2.7,9.8
CCOC(=O)C1=C(c2ccccc2)O/C(=C(\C(=O)OC)C(F)(F)F)S1,9.5,-3.1,-0.2,0.2,3.3
CCOC(=O)C1=C(c2ccccc2)O/C(=C(/C#N)C(F)(F)F)S1,-36.8,23.5,-56.0,56.0*,-24.7
N#C/C(=C(/O)CN1C(=O)c2ccccc2C1=O)c1nc2ccccc2[nH]1,80.5*,5.9,2.9,-2.9,-7.2
COCc1cc(C)n(CC(=O)Nc2ccc(Cl)cc2Cl)c(=O)c1C#N,-1.7,21.4,40.7*,-40.7,-20.0
O=C1c2ccccc2NC(c2ccncc2)N1c1ccccn1 (centres undefined),-6.4,6.5,-61.8,61.8*,-6.3
COc1ccc(CNS(=O)(=O)c2cccc(S(=O)(=O)N3CCOCC3)c2)cc1,2.7,-3.6,24.5,-24.5,1.9
COc1ccc2[nH]cc(C(=O)CN3CCN(C/C=C/c4ccccc4)CC3)c2c1,4.4,-5.0,-36.3,36.3*,3.3
CNC(=O)c1cc2cc(Cl)cc(OC)c2oc1=O,-25.5,-8.4,2.6,-2.6,9.6
Cc1ccc(C(=O)Nn2c(O)c(C=C3N=c4ccccc4=N3)sc2=S)cc1,-38.3,-6.4,3.0,-3.0,6.5
COc1ccccc1-n1c(SCC(=O)N2CCCCC2)nnc1-c1ccccc1O,-25.0,·,?,-56.8,·
COc1cc2c(cc1NC(=O)c1cccc([N+](=O)[O-])c1)oc1ccccc12,78.3*,-0.8,-9.2,9.2,4.0
COc1ccc(S(=O)(=O)n2nc(OC(=O)c3c(-c4ccccc4Cl)noc3C)cc2N)cc1,-11.3,11.9,-12.1,13.9,-9.8
COc1cc(/C=N/NC(=O)CSCc2ccc([N+](=O)[O-])cc2)cc(OC)c1OC,89.4*,-0.8,10.2,-10.2,-1.7
CN(CCC#N)S(=O)(=O)c1ccc2c(c1)c(=O)n(C)c(=O)n2C,-7.9,-1.5,9.3,-9.3,1.8
CCOC(=O)c1ccc(NC(=O)CSc2nnc(CNc3ccc(OC)cc3)n2C)cc1,-37.6,-6.6,-20.1,20.1,7.0
CC1CCN(c2oc(-c3cccc4ccccc34)nc2C#N)CC1,94.2*,7.0,-99.5,99.5*,-9.1
COc1ccc(S(=O)(=O)NNC(=O)c2csc(-n3nc(C)cc3C(F)(F)F)n2)cc1OC,-5.0,-1.3,52.4*,-52.4,4.3
CCCCn1c(SCC(=O)N2CCOCC2)nnc1-c1ccoc1C,85.8*,13.7,-29.6,29.6,-14.8
COC(=O)c1ccc2c(c1)C(C)(C)C(/C=C/c1ccc(O)cc1)=[N+]2C,-5.8,1.1,-33.8,33.8*,-4.1
COc1ccc(OCC(=O)c2c(O)c3ccccc3oc2=O)cc1,93.8*,12.0,-12.9,12.9,-11.9
SMILES,IL1B cytotox,sEH activator,IL1B NFkB pot,NFkB transloc inh,sEH inhibitor
C=CCc1cccc2cc(C(=O)O)c(=O)oc12,·,3.4,·,·,-3.2
Cc1ccc2[nH]c(=O)c(CN(Cc3nnnn3C3CCCC3)C3CCCCC3)cc2c1,-71.4,-1.2,12.2,-12.2,1.2
CC1CCCC(NC(=O)Cc2ccc(Br)cc2)C1C (centres undefined),23.9,-51.8,6.1,-6.1,53.0
Cn1nc(-c2ccc(C(=O)N3CCN(c4ccccc4)CC3)cc2)c2ccccc2c1=O,89.5*,1.9,-99.4,99.4*,-4.4
Cc1ccc(/C=N/NC(=O)CSCc2ccc(Cl)cc2)cc1,-60.0,-49.5,5.4,-5.4,49.9
COc1ccc(-c2cc(C(F)(F)F)nc(-n3cc(Br)cn3)n2)cc1,10.5,15.9,53.7*,-53.7,-16.4
CCOC(=O)c1c(C)c(C(=O)NC2CCCCC2)c(C)n1CC,7.1,18.9,154.5*,·,-21.8
CCn1c(SCC(=O)Nc2cc(C)on2)nc2sc3c(c2c1=O)CCCC3,82.7*,-2.1,-96.4,96.4*,0.5
c1coc(CNc2nc3nonc3nc2NCc2ccco2)c1,-47.9,-10.8,-51.5,51.5*,11.8
CCOC(=O)c1[nH]c(C)c(C(=O)NC2CCCCC2)c1C,-1.9,4.1,39.2,-39.2,-5.4
O=C(CN(C(=O)CSc1nc2ccccc2o1)c1cccc(F)c1)NC1CCCCC1,-12.5,-39.3,-13.7,13.7,41.0
CC(C)CCOC(=O)C1[C@H]2C(=O)N(Cc3cccs3)C[C@]23C=C[C@H]1O3 (some centres undefined),-37.3,-1.3,15.0,-15.0,0.9
O=C(c1ccc(N2CCCC2=O)cc1)N1CCCCCC1,-6.7,·,-11.9,11.9,·
COc1ccc(C(=O)Nc2oc(-c3ccccc3)c(-c3ccccc3)c2C#N)cc1,-4.6,-0.7,0.8,-0.8,4.2
CCOc1ccc2nc(NC(=O)c3cnc(C)cn3)sc2c1,-126.5,10.4,-39.4,39.4*,-12.5
CCCC(C)NCC(=O)Nc1ccccc1-c1ccccc1 (centres undefined),-15.2,14.6,9.3,-9.3,-11.6
Cn1c(=O)oc2cc(S(=O)(=O)Nc3ccc4c(c3)OCCO4)ccc21,91.9*,2.2,-97.7,97.7*,0.3
COc1ccc2c(C(F)(F)F)cc(=O)oc2c1C,5.1,-5.6,-4.5,4.5,5.2
O=c1cc(O)nc(SCc2ccccc2)n1-c1ccc(F)cc1,-21.7,-14.3,-7.3,7.3,17.1
CCCn1c(SCC(=O)NCc2ccco2)nc2c1c(=O)n(C)c(=O)n2C,80.9*,8.2,-7.6,7.6,-9.5
O=c1cc2c(nn1Cc1ccccc1Cl)-c1ccccc1CC2,20.7,4.5,8.1,-0.2,-4.2
CCc1nnc(NC(=O)c2c(C)nn(-c3ccccc3)c2Cl)s1,-19.0,·,22.0,-22.0,·
CCn1c(Sc2nc(C)nc3scc(-c4cccs4)c23)n[nH]c1=O,2.0,6.3,5.6,-5.6,-4.8
CCOC(=O)c1nnn(-c2nonc2N)c1-c1ccccc1,1.1,7.0,42.3*,-42.3,-6.7
CCOC(=O)c1cccc(NS(=O)(=O)c2ccc(NC(C)=O)cc2)c1,-86.3,17.3,1.5,-1.5,-18.4
CC(C)Cn1cnc2c1c(=O)n(CC(=O)Nc1ccc3c(c1)OCO3)c(=O)n2Cc1ccccc1,72.2*,6.4,-32.9,32.9*,-6.9
Cc1occc1-c1nnc(SCC(=O)N2CCOCC2)n1CCc1ccccc1,-15.6,-13.2,1.4,-1.4,11.2
Cc1cc(Cl)c(S(=O)(=O)N2CC(C)OC(C)C2)cc1OCC(N)=O (centres undefined),-9.9,8.2,-8.8,8.8,-9.2
Cc1noc(C)c1C(=O)NCCC1=CCCCC1,19.0,-1.9,2.7,-2.7,-0.5
